Measured values published in PubChem BioAssay (Tox21).
Records with an inconclusive call do not appear. A number with no mark means an inactive call. The source made the active and inactive calls. Calls come from the whole dose curve.
% is set by controls: 0 for no effect and ±100 for the full control effect; potency is the fitted concentration of half-maximal effect.

Experiment: p53 small molecule agonists, cell-based qHTS assay with rat liver microsomes (AID 1963578)
Settings: HCT-116 p53RE-bla, beta-lactamase ratio, 16 h; series mostly up to 66 µM; activation: at the top concentration
Outline: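 Rat liver microsome activation: microsomes 0.5 mg/mL, NADPH 0.5 mg/mL final; p53RE-bla cells, 16 h 37 C; LiveBLAzer readout, 2 h RT dark.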
With c1cc2c3c(c1)ccc1cccc(c13)C2 the “activation” value was 8.95%.
With CCOC(=O)N1CCC(Nc2ccc(Cl)cc2N)CC1 the “activation” value was 1.29% [at 30.3 µM].
With CCCCCC(=O)OCCc1ccccc1 the “activation” value was -0.477%.
Work on COc1cc(C(C)C)ccc1C yielded an activation of 0.156% [at 13.6 µM].
In the case of CCCCCCCCCCOCC(O)CN (stereo not given), the “activation” value is reported as 1% [at 30.3 µM].
In the case of CC(C)(Oc1ccc(Cl)cc1)C(=O)OCCCOC(=O)C(C)(C)Oc1ccc(Cl)cc1, the “activation” value is reported as -2.46% [at 30.3 µM].
With CCCCCCCC(=O)Oc1c(Br)cc(C#N)cc1Br the “activation” value was -5.79%.
For O=C(C(Cl)Cl)N1CCOC12CCCCC2, the “activation” value was -0.0399%.
For COc1ccc(-c2coc3cc(O)ccc3c2=O)cc1, the “activation” value was -0.359%.
In the case of COc1ccc2nc(SCc3ncc(C)c(OC)c3C)[nH]c2c1, the “activation” value is reported as 0.0719% [at 30.3 µM].
With O=S(=O)(O)c1ccc(Cl)cc1 the “activation” value was -4.69%.
In the case of CC(C)OC(=O)C(C)N(C(=O)c1ccccc1)c1ccc(F)c(Cl)c1 (stereo not given), the “activation” value is reported as 1.67%.
In the case of CCOC(=O)c1c(N)sc2c1CCN(Cc1ccccc1)C2, the Potency is reported as 15.8 µM (active).
For CN(C)CCCCl, the “activation” value was -0.241%.
For CCCCNc1c(C(=O)OCC)c(C)nc2c1cnn2CC, the “activation” value was 0.202% [at 30.3 µM].
In the case of C=C(C)C(=O)OC1CC(C)CC(C)(C)C1 (stereo not given), the “activation” value is reported as -0.39%.
For Nc1cc(C(=O)O)ccc1Cl, the “activation” value was -0.18%.
For O=C(NC1CCN(CCc2c[nH]c3ccccc23)CC1)c1ccccc1, the “activation” value was 1.12% [at 30.3 µM].
In the case of O=C(O)CCCc1c[nH]c2ccccc12, the “activation” value is reported as -2.86%.
For NC(CO)C(=O)NNCc1ccc(O)c(O)c1O (stereo not given), the “activation” value was 0.49% [at 30.3 µM].
For CCN(CC)c1cccc(C)c1, the “activation” value was 1%.
In the case of CCCC(C)c1ccccc1O (stereo not given), the “activation” value is reported as -2.88%.
With CCO[Si](C)(CCCOCC1CO1)OCC (stereo not given) the “activation” value was -2.72%.
In the case of O=C(O)c1cn(C2CC2)c2cc(Cl)c(F)cc2c1=O, the “activation” value is reported as -0.36% [at 30.3 µM].
For CCCC(=O)O[C@]1(C(=O)CC)CC[C@H]2[C@@H]3CCC4=CC(=O)CC[C@]4(C)[C@H]3[C@@H](O)C[C@@]21C, the “activation” value was 0.971% [at 30.3 µM].
With CCC(=O)Oc1ccc2c(c1)CC[C@@H]1[C@@H]2CC[C@@]2(C)[C@H]1C[C@@H](OC(=O)CC)[C@@H]2OC(=O)CC the “activation” value was -0.0383% [at 30.3 µM].
In the case of C[C@H](O)C(=O)Nc1c(I)c(C(=O)NC(CO)CO)c(I)c(C(=O)NC(CO)CO)c1I, the “activation” value is reported as -0.355% [at 30.3 µM].
In the case of CC1(C)CCC(C)(C)c2cc(NC(=O)c3ccc(C(=O)O)cc3)ccc21, the “activation” value is reported as -7.93% [at 30.3 µM].
Compound O=C=NCc1cccc(CN=C=O)c1 has an activation of 0.266% [at 13.6 µM].
In the case of CCCCC(=O)O[C@]1(C(=O)CO)CC[C@H]2[C@@H]3CCC4=CC(=O)CC[C@]4(C)[C@H]3[C@@H](O)C[C@@]21C, the “activation” value is reported as 0.511% [at 30.3 µM].
For CC[C@H](NC(C)C)[C@H](O)c1ccc(O)c2[nH]c(=O)ccc12, the “activation” value was 0.45% [at 30.3 µM].
With O=[N+]([O-])c1ccc(CO)cc1 the “activation” value was 0.599%.
With CCN(CC)c1ccc(C=O)cc1 the “activation” value was -3.99%.
In the case of O=c1[nH]c(=O)n([C@H]2O[C@H](CO)[C@@H](O)[C@@H]2O)cc1/C=C\Br, the “activation” value is reported as -2.13% [at 30.3 µM].
With O=C(O)c1cc(O)c2c(c1)C(=O)c1cccc(O)c1C2=O the “activation” value was -4.28%.
For CC(=O)Nc1ccc(N)cc1, the “activation” value was -4.25%.
With Nc1ccccc1O the “activation” value was -4.19%.
For CCCCCCCCCC=O, the “activation” value was -0.775%.
With CN1CCN(c2c(F)cc3c(=O)c(C(=O)O)cn4c3c2OCN4C)CC1 the activation was -0.432% [at 13.6 µM].
With COc1ccc2sc(C(=O)Nc3nnn[nH]3)c(OC(C)C)c2c1 the “activation” value was -2.42%.
